From PubChem
ST2 IL33 inh – IL1RL1 inhibition. Q01638. AlphaLISA ST2-Fc/biotin-IL-33 interaction, 1 h. inhibition, % for hits at 17 µM. actives 2.3% (n = 78,000). AID 1259354; in the data active = inhibition above about 30%
Target sequence (Q01638 whole entry, looked up): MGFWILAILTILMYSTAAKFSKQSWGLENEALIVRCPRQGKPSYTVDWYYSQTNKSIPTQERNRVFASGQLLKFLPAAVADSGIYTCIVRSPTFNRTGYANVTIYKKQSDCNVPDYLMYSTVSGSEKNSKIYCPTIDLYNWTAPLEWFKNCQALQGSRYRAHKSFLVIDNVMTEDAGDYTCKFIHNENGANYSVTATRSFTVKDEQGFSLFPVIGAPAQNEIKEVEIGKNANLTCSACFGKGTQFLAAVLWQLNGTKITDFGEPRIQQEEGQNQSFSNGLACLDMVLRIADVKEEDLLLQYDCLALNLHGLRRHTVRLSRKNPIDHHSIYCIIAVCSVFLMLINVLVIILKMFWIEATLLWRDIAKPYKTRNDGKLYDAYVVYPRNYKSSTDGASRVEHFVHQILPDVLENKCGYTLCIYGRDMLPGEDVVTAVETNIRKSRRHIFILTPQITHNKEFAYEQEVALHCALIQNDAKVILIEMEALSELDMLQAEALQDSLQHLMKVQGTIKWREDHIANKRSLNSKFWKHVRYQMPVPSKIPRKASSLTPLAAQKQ
Active calls of the source: *; i = inactive. This is one part of a sample in which hits are shown more often than they occur.

SMILES | ST2 IL33 inh
COc1cc([N+](=O)[O-])cc(C=Nc2ncccc2O)c1O | 42%*
COc1cc(Cl)cc(CN2CCC(CNC(C)=O)C2)c1OC (stereo not drawn) | i
COc1cccc(NC(=O)CSc2c3c(nc4ccccc24)CCC3)c1 | i
Cc1nc(-c2c(C)[nH]c3ccccc23)cs1 | 36%*
O=C(CSc1c2c(nc3cc(Cl)ccc13)CCCC2)NC1CC1 | i
O=C1c2ccc(Oc3cccc([N+](=O)[O-])c3)cc2C(=O)N1c1c[nH]c(=O)[nH]c1=O | 31%*
CN1C[C@@H](NC(=O)Nc2cccc(F)c2)C[C@H]1c1nc(-c2cccnc2)no1 | i
O=C(COc1ccccc1)N1CCN(S(=O)(=O)c2ccc([N+](=O)[O-])cc2)CC1 | i
CC(=Nc1ccccc1C)C1=C(O)CC(C)(C)CC1=O | i
c1ccc(-c2cc(CN3CCCC3c3nc4ccccc4s3)on2)nc1 (stereo not drawn) | i
COc1cccc(NC(=O)c2ccccc2-c2ccccc2C(=O)O)c1 | i
Cc1nc2c(c(=O)[nH]1)CCN(C(=O)c1cc(-n3cccn3)ccc1Cl)C2 | i
COc1ccc(CNC(=O)COc2ccccc2C(=O)NCCc2ccc(OC)c(OC)c2)cc1 | i
CC1CCN(C(=O)c2cc3c(-c4ccc(Cl)cc4)nn(C)c3s2)CC1 | i
CCOc1ccc(S(=O)(=O)N=C2C=C(Nc3cccc(C)c3)C(=O)c3ccccc32)cc1 | 90%*
O=[N+]([O-])c1cc(Br)cc(C=Nc2ccc(Br)cc2)c1O | i
CCOc1ccccc1NC(=O)c1ccc(C)c([N+](=O)[O-])c1 | i
CCN(CC)CCNc1nc2c(c(=O)n(C)c(=O)n2C)n1Cc1ccc(Cl)cc1 | i
CC(=O)c1ccccc1-c1ccc2ccccc2n1 | i
COc1ccc(Nc2cc(C)nc(-c3ccccc3)n2)cc1 | i
O=c1[nH]c(/C=C\c2ccccc2Cl)c([N+](=O)[O-])c(=O)[nH]1 | i
C=C(C)COc1ccc(C(=O)NCCc2nc(C)c3c(n2)CCC3)cc1 | i
COc1ccc(-c2nnc(/C=C/c3ccccc3)o2)cc1 | i
COc1ccc(CN[C@H]2C[C@H]3C(=O)NC[C@@H](CCC(=O)N4CCN(c5ccccc5)CC4)N3C2)cc1 | 57%*
CCCCOC(=O)C1C2C=CC3(CN(CCCOC)C(=O)C13)O2 (stereo not drawn) | i
SMILES | ST2 IL33 inh
O=C(CSc1nc2c([nH]c3ccccc32)c(=O)n1-c1ccc(Cl)cc1)Nc1nccs1 | 31%*
COc1cccc(C(=O)Nc2ccc(Nc3nc(C)cc(Nc4ccc(C)cc4)n3)cc2)c1 | i
CC(C)CC(Nc1nc(-c2cccnc2)nc2c1CNC2)c1ncnn1C (stereo not drawn) | i
Cc1csc2ncc(C(=O)Nc3ccc(Cl)cc3)c(=O)n12 | i
CC1(C)[C@@H]2CC[C@]1(CS(=O)(=O)Nc1cccc(F)c1)C(=O)C2 | i
O=[N+]([O-])c1cc([N+](=O)[O-])c2c(OCc3ccccc3)nsc2c1 | 43%*
N#CC1=C(N)Oc2cc(O)c(Cl)cc2C1c1ccc(F)cc1 (stereo not drawn) | i
COc1ccc2nc(SCc3ccc(C)cc3)[nH]c2c1 | i
CN(C)C(C(=O)N1C[C@@H]2[C@H](C1)[C@H]1CC[C@@H]2O1)c1ccc2c(c1)OCO2 (stereo partly drawn) | 50%*
CCOc1ccc(-c2cn3ccsc3n2)cc1 | i
CCSc1nc2c(c(=O)n1-c1ccc(Cl)cc1)SCC2 | i
CC(C)CN1CCNC(=O)C1CC(=O)N(C)Cc1cccc2cccnc12 (stereo not drawn) | 79%*
O=[N+]([O-])c1ccccc1C=Nc1ccc2nc(-c3ccccc3)[nH]c2c1 | i
CCn1nc(C)c(NC(=O)CN(C)C(C)c2ccc3c(c2)OCCO3)c1C (stereo not drawn) | i
CC1=C(C(=O)OC(C)C(C)(C)C)C(c2cccc(Br)c2)NC(=O)N1 (stereo not drawn) | i
CCOC(=O)c1c(NC(=O)c2ccc(Br)o2)sc2c1CCC(C)C2 (stereo not drawn) | i
N#CC1=C(N)SC(N)=C(C#N)C1c1ccc(Cl)c(Cl)c1 | i
Cc1noc(C)c1C1CCCN1C(=O)CCNC(=O)c1ccc(F)cc1 (stereo not drawn) | i
COc1ccc(C(=O)c2ccccc2)c(OCC(=O)N(C)C)c1 | i
C=C(C)CC(Nc1ccc(OC)cc1)c1ccco1 (stereo not drawn) | 37%*
CCC(C(=O)Nc1ccc(Nc2nc(C)cc(Nc3ccc(C)cc3)n2)cc1)c1ccccc1 (stereo not drawn) | 36%*
NC(N)=NS(=O)(=O)c1ccc(N=Cc2cc(Br)cc(Br)c2O)cc1 | i
COc1ccc(Cl)cc1/C=C1\C(=O)N(c2cccc(C(=O)O)c2)N=C1C | i
CN(Cc1cc(F)ccc1O)Cc1cccc2cnccc12 | i
CCOC(=O)c1[nH]c2ccccc2c1CN1CCN(c2ncc(F)cn2)CC1 | i
SMILES | ST2 IL33 inh
CC(C)CNC(=O)c1cc(-c2ccc(Cl)c(Cl)c2)on1 | i
CN1CCOc2cc(S(=O)(=O)N3CC[C@H]4CC[C@@H](C3)N4)ccc21 | i
CCOc1ccc(-c2cn(-c3cccc(Br)c3)c(=O)[nH]2)cc1Cl | i
CC1CCc2c(sc3ncnc(NCc4ccco4)c23)C1 (stereo not drawn) | i
Cc1ccc(C2C(C#N)=C(N)Oc3c2ccc2cccnc32)cc1 (stereo not drawn) | i
Cc1cc(CO)c(O)c(CCc2ccccc2)n1 | i
O=C(O)c1ccc(O)c(C=Nc2cccc(-c3nc4ccccc4o3)c2)c1 | i
O=C(Nc1ccccc1Cl)c1cc2ccccc2oc1=O | i
CCCCC(=O)Nc1cccc(OCc2cc(=O)n3cc(C)ccc3n2)c1 | i
COc1ccccc1Oc1c(F)c(F)nc(N2CCCC2)c1F | i
Cc1cc(CC(C)NC(=O)c2cn(-c3ccccc3)nn2)n[nH]1 (stereo not drawn) | i
COc1ccc(CN2C[C@H](O)C[C@H]2c2nc(-c3ccc(F)cc3)no2)c(OC)c1OC | 47%*
CCC(CC)C(=O)Nc1ccc(Nc2nc(C)cc(Nc3ccc(OC)cc3)n2)cc1 | 39%*
O=c1[nH]nc(CCc2ccccc2O)n1Cc1ccco1 | i
O=C1NCC2(CCCN(C(=O)c3cc(=O)n(-c4ccccc4)[nH]3)CC2)O1 (stereo not drawn) | i
Cc1ccc(NC(=O)c2oc3ccccc3c2NC(=O)c2cc3ccccc3oc2=O)cc1 | i
C=CCc1cc(OC)ccc1OCCCn1ccnc1 | i
COc1ccc(C(=O)N2CC=C(c3ccccc3)CC2)cc1OC1CCN(C(C)=O)CC1 | i
CC(=O)NC(=Nc1nc(C)cc(C)n1)Nc1ccc([N+](=O)[O-])cc1C | i
CCC(C)NC(=O)C1CCC(=O)N1Cc1ccc(F)cc1 (stereo not drawn) | i
Cc1ccc(N=Cc2cc(C)cc([N+](=O)[O-])c2O)c(Cl)c1 | 30%*
O=C1CSC(c2cccnc2)N1c1ccc(Oc2ccccc2)cc1 (stereo not drawn) | i
CN(Cc1ccccc1)C(=O)C[C@@H]1O[C@H](CNC(=O)c2ccc(N(C)C)cc2)[C@@H](O)[C@H]1O | i
CCCn1cnc2c1CN(C(=O)c1ccc(F)cc1)[C@H](C(=O)OC)C2 | i
Cc1cc(-c2c(-c3ccccc3)ncn2CCOc2nonc2C)n[nH]1 | i
SMILES | ST2 IL33 inh
Fc1ccc(C2Nc3ccc(Cl)cc3C3C=CCC32)cc1 (stereo not drawn) | i
N#CC1=C(N)Oc2cc(N)ccc2C1c1cccc(I)c1 (stereo not drawn) | i
COc1ccc(C2OC(=O)C3(CCCCC3)C(=O)C2(C)C)cc1 (stereo not drawn) | i
CCC1CCCCN1CCCNC(=O)CNC(=O)c1cccs1 (stereo not drawn) | i
Cc1ccc(-c2cn[nH]c2C2CCCN(C(=O)c3ccco3)C2)cc1 (stereo not drawn) | i
CNC(=O)CC1(Cc2ccccc2)C(=O)N(C)c2ccccc21 (stereo not drawn) | i
Oc1c(C=NCc2ccc(Cl)cc2Cl)[nH]c2ccc(Br)c(Cl)c12 | i
CN(CC1CCCO1)c1nc(-c2ccc([N+](=O)[O-])cc2)cs1 (stereo not drawn) | 54%*
CCn1cc(C=C2C(=O)OC(C)(C(C)(C)C)OC2=O)c2ccccc21 (stereo not drawn) | 44%*
COc1cc(N2CCC(Cn3cc(CO)nn3)CC2)ncn1 | 65%*
